Sampled rows, rich in hits. Any-hit rate of the full collection: about 3%.
5HT1a ag: 5-HT1a (human) receptor agonism | CHO 5-HT1a Ga15 NFAT-bla reporter, FRET ratio; 0% basal, 100% maximal reference agonist | activation, % at 10 µM | hit rate 0.56% among 65,000 | AID 567;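 active = activation above the screen-wide mean activation plus 3 SD, cut at about 19% in these data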;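 also: 0% = DMSO wells and 100% = 5-CT at EC100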
5-HT1A blocker: 5-HT1a (human) receptor antagonism; P08908; CHO 5-HT1a Ga15 NFAT-bla reporter, antagonist mode; inhibition, % at 10 µM; hit rate 0.68% among 62,000;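 active = inhibition above the mean of all tested compounds plus 3 SD, cut at about 43% in these data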;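 also: receptor stimulated by 5-CT agonist at 100 nM near EC80; beta-lactamase reporter measured by ratiometric fluorescence of a cleavable substrate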
5HT1E antag: blocks the human 5-HT1E serotonin receptor; inhibition, % at 6 µM; AID 571; hit rate 0.99% among 65,000; CHO 5-HT1E Ga15 NFAT-bla reporter, FRET, antagonist;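 active = inhibition above a set limit, the mean inhibition across every tested compound plus 3 SD, cut at about 29% in these data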;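 also: signal is the 460 over 535 nm emission ratio of beta-lactamase substrate; 0% = agonist plus DMSO wells and 100% = wells without agonist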
HER2 expr 66K: lowers expression of human Her2 kinase; P04626; SKBR-3 HER2 protein level, AlphaScreen, 18-24 h; stronger effect = lower value; HER2 level % of control, % at 10 µM; hit rate 0.69% among 65,000; AID 645;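 active = HER2 level under 5% of the carrier-only control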;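 also: 100% = DMSO carrier and 0% = 500 nM PU-H71 HSP90 inhibitor; lower value means stronger loss of Her2 protein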
Target sequence (P04626 whole entry, looked up): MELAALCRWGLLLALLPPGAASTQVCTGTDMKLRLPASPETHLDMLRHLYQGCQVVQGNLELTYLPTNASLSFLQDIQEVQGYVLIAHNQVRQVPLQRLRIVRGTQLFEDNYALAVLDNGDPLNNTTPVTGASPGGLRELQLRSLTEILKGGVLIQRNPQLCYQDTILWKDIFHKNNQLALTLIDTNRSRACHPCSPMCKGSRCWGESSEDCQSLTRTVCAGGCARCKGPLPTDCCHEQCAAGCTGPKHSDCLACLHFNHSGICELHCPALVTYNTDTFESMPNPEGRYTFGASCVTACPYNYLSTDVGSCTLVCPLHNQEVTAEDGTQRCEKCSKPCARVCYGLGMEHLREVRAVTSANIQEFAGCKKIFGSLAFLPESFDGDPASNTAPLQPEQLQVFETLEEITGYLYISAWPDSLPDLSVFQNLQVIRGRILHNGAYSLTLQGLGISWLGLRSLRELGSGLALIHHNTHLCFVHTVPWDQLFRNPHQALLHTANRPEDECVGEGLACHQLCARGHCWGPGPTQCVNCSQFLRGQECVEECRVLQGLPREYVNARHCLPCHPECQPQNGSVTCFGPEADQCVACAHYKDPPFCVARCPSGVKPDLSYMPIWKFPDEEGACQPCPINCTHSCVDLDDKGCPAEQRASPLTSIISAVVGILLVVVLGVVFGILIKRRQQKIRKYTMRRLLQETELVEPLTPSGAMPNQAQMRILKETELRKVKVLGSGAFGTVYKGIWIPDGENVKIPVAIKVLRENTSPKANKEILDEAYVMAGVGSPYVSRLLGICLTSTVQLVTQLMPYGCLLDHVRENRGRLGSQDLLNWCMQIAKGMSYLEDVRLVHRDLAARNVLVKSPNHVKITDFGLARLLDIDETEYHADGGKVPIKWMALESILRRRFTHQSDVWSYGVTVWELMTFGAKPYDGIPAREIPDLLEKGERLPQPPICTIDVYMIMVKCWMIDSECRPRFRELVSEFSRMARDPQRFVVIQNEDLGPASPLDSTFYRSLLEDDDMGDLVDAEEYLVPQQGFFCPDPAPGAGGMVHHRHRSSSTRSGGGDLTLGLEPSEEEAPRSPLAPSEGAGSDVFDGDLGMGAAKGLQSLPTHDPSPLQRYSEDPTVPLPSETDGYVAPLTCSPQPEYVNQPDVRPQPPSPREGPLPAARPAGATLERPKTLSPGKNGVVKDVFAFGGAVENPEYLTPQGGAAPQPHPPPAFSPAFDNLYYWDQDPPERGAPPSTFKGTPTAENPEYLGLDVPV
HTR1E agonist: agonists of human 5-HT1E serotonin receptor; CHO 5-HT1E Ga15 NFAT-bla reporter, FRET; 0% DMSO wells, 100% control agonist wells; AID 574; activation, % at 6 µM; hit rate 0.69% among 65,000;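 active = activation above a set limit, the screen-wide mean activation plus 3 SD, cut at about 8.5% in these data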;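 also: 100% = positive control agonist at 1 µM giving full maximal response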
The depositor's hits bear a star; · = not tested or not shown.

SMILES	5HT1a ag	5-HT1A blocker	5HT1E antag	HER2 expr 66K	HTR1E agonist
CC1CCCCC1n1c(=S)[nH]c2ccccc2c1=O (configuration not stated)	1.8	-7.7	4.7	103.7	10.7*
COc1cc(OC)cc(C(=O)Nc2ccc(-n3cnnn3)c(C)c2)c1	-4.9	16.7	22.4	129.6	36.3*
COCCNC(=O)C(C)OC(=O)c1cc2occc2n1C (configuration not stated)	-1.6	-3.2	-5.7	83.7	-0.8
O=c1nc(C(F)(F)F)nc2ccccn12	20.8*	8.8	-4.2	105.0	-1.3
Cc1ccc(S(=O)(=O)NC(=O)c2cc(C)n(CCCn3ccnc3)c2C)cc1	-1.1	15.9	0.5	107.6	-0.1
Nc1nnnn1/N=C/C(Br)=C/c1ccccc1	-1.8	85.4*	47.5*	-20.4*	1.4
CC(=O)N1CCc2cc(S(=O)(=O)NCCCN3CCN(Cc4ccccc4)CC3)ccc21	-0.7	16.3	-3.3	91.8	34.7*
CCOC(=O)N1CCN(Cc2nc3c(c(=O)n(C)c(=O)n3C)n2CCCc2ccccc2)CC1	3.0	-14.4	-4.4	211.2	1.8
CC1(C)CCCC2=C1CC1C(=O)N(Cc3cccnc3)C(=O)C1C2 (configuration not stated)	-0.5	4.3	-9.8	-22.0*	0.7
Cc1ccc(-c2nc(NC(=O)CSc3nnnn3-c3ccccc3)ns2)cc1	2.1	49.9*	-14.5	84.8	0.0
CC(=O)NCCN=Cc1sc2ccccc2c1O	49.0*	-1.0	-3.5	48.1	-0.3
Cc1onc(COc2ccccc2O)c1Br	-4.6	-16.9	1.3	85.3	-0.8
COn1c(=S)[nH]c2ccccc2c1=O	2.3	·	-13.5	113.1	-0.5
CCCC(=O)N1CCN(c2nc(CC(C)C)c3c(c2C#N)CCC3)CC1	1.2	·	-6.0	89.9	0.2
O=C(NCc1ccco1)c1cccc(S(=O)(=O)N2CCCCC2)c1	-3.0	2.6	3.4	100.9	0.4
C=CCN1C(=O)CC(C(=O)NC)SC1=Nc1ccc(C(=O)OCC)cc1 (configuration not stated)	1.3	·	-9.2	102.0	-0.4
Cn1c(=O)[nH]c(=O)c2c1nc(Br)n2CCCSc1nc2ccccc2o1	3.3	14.1	33.9*	33.7	-0.1
CCC(c1nnnn1Cc1ccc(F)cc1)N1CCN(C2CCCCC2)CC1 (configuration not stated)	-2.4	46.8*	-2.3	105.8	1.1
Cc1cc(C)nc(NCC(O)COc2ccccc2C)n1 (configuration not stated)	-1.0	10.2	-4.8	76.4	0.2
Cc1cc(Oc2ccc(-c3ccccc3)cc2)n2ncnc2n1	-2.7	46.3*	34.1*	42.4	-0.1
Cc1cc(NC(=O)CN2CCN(Cc3ccccc3)CC2)nc2c1c(=O)oc1ccccc12	0.3	-9.6	3.1	81.3	0.8
COc1cccc(C2=NOC(C(=O)NCc3ccc(F)cc3)C2)c1 (configuration not stated)	-3.8	37.0	17.0	89.2	0.8
CCOC(=O)CC(N)c1ccc2c(c1)OCO2 (configuration not stated)	-1.2	15.6	5.5	-21.0*	-1.2
COc1ccc(CSc2nnnn2Cc2ccccc2)cc1OC	-4.2	6.7	-2.8	-0.9*	0.1
O=C(OCc1nnc(-c2ccccc2)o1)C1CCN(S(=O)(=O)c2cccs2)CC1	-2.7	9.9	-4.0	96.8	-0.9
SMILES	5HT1a ag	5-HT1A blocker	5HT1E antag	HER2 expr 66K	HTR1E agonist
CC1CC(N(C(=O)c2ccco2)c2ccccc2)c2ccccc2N1 (configuration not stated)	-0.6	9.6	-5.9	89.8	16.2*
COc1ccc(Cl)cc1N(CC(=O)Nc1ccc2c(c1)OCCO2)S(C)(=O)=O	-1.5	5.6	23.7	108.5	-0.9
COc1cccc(-n2c(SC3CCOC3=O)nc3ccccc3c2=O)c1 (configuration not stated)	-1.2	14.8	37.0*	94.2	-1.0
c1coc(CNc2ncnc3c2oc2ccccc23)c1	0.4	-7.7	-1.0	72.9	0.4
COC(=O)c1sccc1NC(=O)c1csc(C)c1	-2.7	16.9	8.5	0.2*	-1.9
CCOC(=O)c1ccc(N=c2sc(C(=O)OC)cc(=O)n2C2CC2)cc1	1.5	-13.1	1.7	87.9	0.8
CC1CC(c2ccccc2)n2nc(NC(=O)c3ccco3)nc2N1 (configuration not stated)	-3.4	-11.1	7.8	106.8	-0.6
COc1ccc(CNc2nc3ccccc3n2CCN2CCCCC2)c(OC)c1	0.6	43.8*	-2.4	10.3	-0.2
Cc1sc2c(c1C)c(=O)n(-c1ccccc1)c1nnc(C)n21	2.4	-4.3	20.9	112.6	-0.1
COCCn1c(=O)[nH]c2cc(C(=O)NCCN3CCN(c4cccc(Cl)c4)CC3)ccc2c1=O	27.8*	22.6	7.7	35.2	1.8
c1ccc(-n2c(-c3ccncc3)nnc2-c2ccco2)cc1	-1.7	9.4	9.6	82.3	0.1
Cc1ccccc1Cn1ccc(NC(=O)c2cc3nc(-c4ccco4)cc(C(F)(F)F)n3n2)n1	74.0*	-14.8	-5.4	92.8	1.7
COc1ccc(CNC(=O)COc2ccc(S(=O)(=O)NC(C)C)cc2)cc1	-0.4	-10.1	-2.9	115.9	1.7
C=CCc1ccccc1OCC(O)CN1CCN(c2ccc(OC)cc2)CC1 (configuration not stated)	-0.8	81.2*	10.5	51.2	-0.5
Nc1nonc1-c1nc2ccccc2n1Cc1ccccc1	-1.5	56.1*	14.4	50.9	-0.2
O=C(NCCc1c[nH]c2ccccc12)C(F)(F)C(F)F	-0.4	9.1	10.6	89.8	25.6*
COc1ccc(CNC(=O)C(C)OC(=O)c2cccn2C)cc1 (configuration not stated)	-2.1	-9.1	-1.1	110.8	0.3
Nc1cc(C(=O)O)ccc1Nc1ccc(F)c(F)c1	-1.7	-6.0	-8.3	93.1	33.2*
CCCc1[nH]nc2c1C(c1ccc(OC)cc1OC)C(C#N)=C(N)O2 (configuration not stated)	-1.4	2.7	2.2	111.0	-0.6
N#Cc1nc(COc2ccc(Cl)cc2)oc1NCc1ccc2c(c1)OCO2	-0.8	51.7*	3.1	57.3	-0.6
CCn1c(=O)c(C(=O)Nn2c(C)nc3ccccc3c2=O)c(O)c2ccccc21	0.2	-8.4	-9.6	53.3	-0.1
COc1ccc2[nH]c(=O)c(CN(CCO)C(=O)c3ccccc3F)cc2c1	-0.8	-10.4	10.8	95.0	-1.0
CN(C(=O)c1cnccn1)c1nnc(-c2cccnc2)s1	-3.1	0.4	1.6	113.1	-0.6
O=C(CSc1nc2ccccc2c(=O)n1CC1CCCCC1)N1CCOCC1	2.2	·	3.3	87.8	0.4
O=c1c2ccccc2c2ccccc2c(=O)n1CC1CCCO1 (configuration not stated)	-2.7	-6.2	34.8*	115.3	0.2
COC(=O)c1cc(=O)n(C2CC2)c(=NC2CC2)s1	1.1	6.4	31.2*	85.3	-0.3
CC[C@@H](C)[C@H](NC(=O)OC(C)(C)C)c1nnc(S(=O)(=O)Cc2cc(C)ccc2C)o1	1.0	57.4*	35.1*	-12.6*	-0.1
